The nature of assay [1]: yeast TOR pathway RPL19A-GFP modulators, primary screen, cell-based, S. cerevisiae, multiplex flow cytometry (AID 1862; in the data active means percent of DMSO control GFP below about 86%;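 further: lower values mimic rapamycin by blocking the RPL19A rise seen in DMSO cells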). Particulars: S. cerevisiae RPL19A-GFP strain, flow cytometry fluorescence, 3 h; at 10 µM; stronger effect = lower value. A general note: A flow cytometer gives signals particle by particle.
The nature of assay [2]: modulators of MEP2-GFP levels in yeast, primary screen, S. cerevisiae, multiplex flow cytometry (AID 1867;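 active means GFP response, as percent of the DMSO control, above the screen-wide mean plus 3 SD, about 139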;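 further: median GFP channel fluorescence of barcode-gated MEP2-GFP cells measured by flow cytometry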). The following applies: S. cerevisiae MEP2-GFP strain, 3 h, at 10 µM, stronger effect = higher value, 100% means same as DMSO wells.
Assay [3] in a line: modulators of CIT2-GFP expression in yeast, primary screen, S. cerevisiae, GFP fusion, multiplex flow cytometry (AID 1870;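 active means percent response above a set limit, the screen-wide mean plus 3 SD, cut at about 130% in these data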;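 further: barcoded CIT2-GFP strain pooled with four other GFP strains with rapamycin as positive control; median GFP fluorescence per well over plate mean of DMSO wells so 100% = DMSO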). Particulars: 3 h, at 10 µM, stronger effect = higher value.
The nature of assay [4]: modulators of LAP4-GFP expression in yeast, primary screen, S. cerevisiae, multiplex flow cytometry (AID 1873;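 active means GFP signal, as percent of the solvent control, above the screen mean plus 3 SD, about 149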). Particulars: 3 h, at 10 µM, stronger effect = higher value.
Assay [5] can be described thus: modulators of AGP1-GFP expression in yeast TOR pathway, primary screen, cell-based, multiplex flow cytometry, S. cerevisiae (AID 1887;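 active means GFP signal above the screen-wide mean plus 3 SD, that is over about 124.5% of the solvent control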;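 further: AGP1-GFP fusion strain of S. cerevisiae within a five-strain barcoded multiplex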). The following applies: 3 h, at 10 µM, stronger effect = higher value.
Assay [6] is described as follows: inhibitors of CD8+ T cell-vesicle binding, pilot screen, LFA-1/ICAM-1 modulator project, MLPCN validation set, flow cytometry (AID 2523;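 active means response below a set limit, under 55% cells CD8-positive and vesicle-bound, and CD8 cells' 90th-percentile brightness under 279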;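 on vesicle binding response: mean PE anti-B7-1 fluorescence of CD8+ cells relative to row control; 100% = QL9-loaded vesicles with DMSO vehicle in the same plate row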). The following applies: 2C mouse CD8+ T cells, at 7 µM, stronger effect = lower value; double positive events: measured here: CD8+/vesicle+ event percentage.
Assay [7] addresses Integrin beta-1 (Homo sapiens) + Integrin alpha-4 (Homo sapiens) (UniProt P13612+P05556). As to the kind of experiment: inhibition of HUTS-21 binding to VLA-4, pilot screen, VLA-4 allosteric modulator project, U937 cells, HUTS-21 mAb, flow cytometry, validation set (AID 2674;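 active means inhibition above 50%, about 3 SD of the validation set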;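 further: antibody binding induced by the VLA-4 ligand LDV present at three times its Kd; 0% = LDV ligand with antibody and no compound and 100% = antibody without LDV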). The following applies: HUTS-21 LIBS mAb binding, at 6.7 µM, stronger effect = higher value, binding induced by LDV ligand.

A short description of assay [8]: superoxide lowering in aged yeast cells, pilot screen, validation compound set (AID 2706;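 active means superoxide response below 65% of plate, a cut near 3 SD across the whole screen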;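 further: yeast exposed to compound for one week at 30 degrees C before staining; 100% = mean of all compound wells on the same plate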). Particulars: S. cerevisiae aging, superoxide DHE fluorescence; at 10 µM; stronger effect = lower value.
In assay [9] the target is Beta-adrenergic receptor kinase 1 (Homo sapiens) (UniProt P25098). Description: GRK2 binders displacing RNA aptamer, biochemical, validation, human GRK2, bead flow cytometry (AID 488806;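 active means aptamer binding inhibition above 30%, about 3 SD of noise from non-fluorescent compounds; inactive means inhibition at or below 30%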). Particulars: bead-bound GRK2, FAM-aptamer displacement, at 10 µM, stronger effect = higher value.
Assay [10] has as its target Beta-2 adrenergic receptor (Homo sapiens) (UniProt P07550). As to the kind of experiment: beta2AR agonists driving receptor internalization, pilot screen, cell-based, FAP fluorogen, flow cytometry, validation set (AID 504459;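 active means percent response above 42, roughly 3 SD of non-fluorescent test compounds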;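 further: agonist-driven loss of surface beta2AR via internalization measured by FAP dye flow cytometry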). Particulars: Am2.2-beta2AR cells, FAP surface receptor flow cytometry; at 10 µM; stronger effect = higher value.
The target of assay [11] is AP-2 complex subunit beta (Homo sapiens) (UniProt P63010). As to the kind of experiment: inhibitors of arrestin peptide binding to AP2, pilot screen, biochemical, validation set, GST-AP2 beads, flow cytometry (AID 504541).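 Further: AP2 carries R879A mutation and is captured from E. coli lysate; bead-bound FITC arrestin peptide fluorescence measuring arrestin peptide binding to AP2; 0% = DMSO wells and 100% = excess unlabeled arrestin peptide control.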 The following applies: FITC arrestin peptide, at 10 µM, stronger effect = higher value, AP2 beta2 appendage fragment, R879A mutant.
The nature of assay [12]: yeast V-ATPase proton transport modulators, S. cerevisiae, pHLuorin, HTS validation (AID 504600; in the data active means response above about 15%;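 further: plate controls were DMSO for no effect and reference compound for full effect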). The following applies: S. cerevisiae pHLuorin cytosolic pH, at 10 µM, stronger effect = higher value.
The test system of assay [13] is anti-desmoglein-3 scFv antibody binding to human DSG3. Description: inhibitors of anti-DSG3 scFv binding to DSG3, pilot screen, biochemical, validation compound set, bead-based, flow cytometry (AID 588368;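 active means binding below the plate cutoff, the plate median minus 3 SD, with a reading above zero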;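 further: signal is the median channel fluorescence of bead-bound GFP antibody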). Particulars: Protein G beads, DSG3-Fc, scFv-GFP binding, at 10 µM, stronger effect = lower value.
Assay [14] is described as follows: inhibitors of fungal efflux pumps CDR1, CDR2, MDR1, pilot screen, validation compound set, multiplex, phenotypic (AID 588506;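 active means efflux inhibition above 0.42, the validation set average plus 4 SD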;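 further: Nile Red retained in cells so higher fluorescence means more efflux inhibition; 0 = negative control wells and 1 = enniatin B 25 µM full block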). The following applies: S. cerevisiae pump-expressing triplex, Nile Red efflux flow cytometry; at 10 µM; stronger effect = higher value; the pumps come from Candida albicans.
The target in assay [15] is ATP-binding cassette sub-family B member 6 (Homo sapiens) (UniProt Q9NP58). Description: ABCB6 transporter inhibitors, pilot screen, K562-ABCB6 cells, flow cytometry, validation set (AID 588550;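 active means inhibition above the screen-wide mean plus 3 SD, about 51%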;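 further: 0% = DMSO wells and 100% = benzethonium chloride 70 µM positive control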). The following applies: K562-ABCB6 porphyrin accumulation, 1 h, at 10 µM, stronger effect = higher value.
Assay [16] is described as follows: promoters of myeloid differentiation in arrested cells, primary screen, cell-based, GFP/MAC1 double positive, flow cytometry, validation set (AID 588685;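 active means differentiation response of at least 50%, scaled between solvent and reference control, from cells with both markers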;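 further: compound exposure lasts four days before antibody staining and flow analysis; 0% = DMSO wells and 100% = 5 µM fulvestrant positive control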). Particulars: ER-HoxA9 marrow cells, stronger effect = higher value, normalized: vehicle 0, fulvestrant 100.

Records with an inconclusive call do not appear. The source made the active and inactive calls.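 How the source made its calls, unless noted: active means inhibition above 54%, about 3 SD of non-fluorescent compounds; inactive means the rest.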

Beta-2 adrenergic receptor (Homo sapiens), sequence (P07550 whole entry, looked up): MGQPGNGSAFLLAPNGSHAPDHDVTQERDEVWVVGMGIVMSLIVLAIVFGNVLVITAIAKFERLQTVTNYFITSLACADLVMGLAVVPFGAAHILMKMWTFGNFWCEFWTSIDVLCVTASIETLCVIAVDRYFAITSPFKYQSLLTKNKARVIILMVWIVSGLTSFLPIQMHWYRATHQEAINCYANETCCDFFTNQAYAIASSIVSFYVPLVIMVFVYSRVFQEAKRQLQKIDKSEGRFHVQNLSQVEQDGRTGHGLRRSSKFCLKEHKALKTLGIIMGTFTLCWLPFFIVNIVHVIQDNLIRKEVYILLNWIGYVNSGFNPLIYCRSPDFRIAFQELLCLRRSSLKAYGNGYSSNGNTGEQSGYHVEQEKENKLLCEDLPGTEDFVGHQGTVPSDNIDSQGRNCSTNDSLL
ATP-binding cassette sub-family B member 6 (Homo sapiens), sequence (Q9NP58 whole entry, looked up): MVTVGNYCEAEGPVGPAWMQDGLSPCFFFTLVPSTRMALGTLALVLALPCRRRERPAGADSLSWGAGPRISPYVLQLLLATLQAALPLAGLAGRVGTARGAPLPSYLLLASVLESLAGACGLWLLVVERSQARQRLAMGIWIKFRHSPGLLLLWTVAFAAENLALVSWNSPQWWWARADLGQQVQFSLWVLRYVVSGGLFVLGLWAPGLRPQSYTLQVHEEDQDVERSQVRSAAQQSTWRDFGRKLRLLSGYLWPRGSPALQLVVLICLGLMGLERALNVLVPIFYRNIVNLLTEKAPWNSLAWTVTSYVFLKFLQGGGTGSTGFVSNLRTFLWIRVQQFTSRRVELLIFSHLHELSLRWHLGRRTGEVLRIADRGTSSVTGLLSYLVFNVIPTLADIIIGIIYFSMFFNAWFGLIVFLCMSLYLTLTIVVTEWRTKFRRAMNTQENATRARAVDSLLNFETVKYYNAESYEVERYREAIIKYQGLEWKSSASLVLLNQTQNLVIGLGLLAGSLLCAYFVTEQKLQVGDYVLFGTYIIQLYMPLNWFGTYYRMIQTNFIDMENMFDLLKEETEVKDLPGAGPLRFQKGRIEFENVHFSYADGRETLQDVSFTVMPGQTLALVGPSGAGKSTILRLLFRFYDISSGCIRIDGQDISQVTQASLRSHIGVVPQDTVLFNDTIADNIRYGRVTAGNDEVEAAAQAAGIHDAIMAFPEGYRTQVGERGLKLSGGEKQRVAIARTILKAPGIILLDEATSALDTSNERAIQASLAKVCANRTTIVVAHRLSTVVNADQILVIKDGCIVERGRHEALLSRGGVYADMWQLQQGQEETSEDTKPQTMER
AP-2 complex subunit beta (Homo sapiens), sequence (P63010 whole entry, looked up, the tested form may be a part, one chain of several): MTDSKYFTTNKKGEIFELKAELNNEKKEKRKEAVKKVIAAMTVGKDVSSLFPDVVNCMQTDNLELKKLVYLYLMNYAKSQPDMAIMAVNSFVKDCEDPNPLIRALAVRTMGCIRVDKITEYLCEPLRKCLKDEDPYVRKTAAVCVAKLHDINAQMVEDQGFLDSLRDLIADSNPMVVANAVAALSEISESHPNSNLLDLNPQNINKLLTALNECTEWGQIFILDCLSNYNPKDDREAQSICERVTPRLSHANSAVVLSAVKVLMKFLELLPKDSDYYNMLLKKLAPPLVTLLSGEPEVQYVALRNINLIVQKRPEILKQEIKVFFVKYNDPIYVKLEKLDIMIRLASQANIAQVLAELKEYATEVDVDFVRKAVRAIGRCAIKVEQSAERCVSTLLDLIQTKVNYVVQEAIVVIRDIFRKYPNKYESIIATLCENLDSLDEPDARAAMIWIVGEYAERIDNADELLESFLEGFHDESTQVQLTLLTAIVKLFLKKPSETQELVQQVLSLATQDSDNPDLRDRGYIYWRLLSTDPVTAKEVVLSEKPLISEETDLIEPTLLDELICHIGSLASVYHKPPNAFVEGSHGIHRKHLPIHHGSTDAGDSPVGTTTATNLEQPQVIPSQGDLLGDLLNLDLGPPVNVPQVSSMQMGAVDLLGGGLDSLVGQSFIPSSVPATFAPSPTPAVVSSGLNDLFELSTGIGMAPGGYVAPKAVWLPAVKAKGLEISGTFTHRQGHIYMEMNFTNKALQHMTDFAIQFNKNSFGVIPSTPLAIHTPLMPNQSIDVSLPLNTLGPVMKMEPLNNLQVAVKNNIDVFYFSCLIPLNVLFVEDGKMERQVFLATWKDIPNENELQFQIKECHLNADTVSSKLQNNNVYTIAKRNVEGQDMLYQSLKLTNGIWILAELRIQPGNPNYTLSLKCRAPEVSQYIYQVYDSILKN
Beta-adrenergic receptor kinase 1 (Homo sapiens), sequence (P25098 whole entry, looked up): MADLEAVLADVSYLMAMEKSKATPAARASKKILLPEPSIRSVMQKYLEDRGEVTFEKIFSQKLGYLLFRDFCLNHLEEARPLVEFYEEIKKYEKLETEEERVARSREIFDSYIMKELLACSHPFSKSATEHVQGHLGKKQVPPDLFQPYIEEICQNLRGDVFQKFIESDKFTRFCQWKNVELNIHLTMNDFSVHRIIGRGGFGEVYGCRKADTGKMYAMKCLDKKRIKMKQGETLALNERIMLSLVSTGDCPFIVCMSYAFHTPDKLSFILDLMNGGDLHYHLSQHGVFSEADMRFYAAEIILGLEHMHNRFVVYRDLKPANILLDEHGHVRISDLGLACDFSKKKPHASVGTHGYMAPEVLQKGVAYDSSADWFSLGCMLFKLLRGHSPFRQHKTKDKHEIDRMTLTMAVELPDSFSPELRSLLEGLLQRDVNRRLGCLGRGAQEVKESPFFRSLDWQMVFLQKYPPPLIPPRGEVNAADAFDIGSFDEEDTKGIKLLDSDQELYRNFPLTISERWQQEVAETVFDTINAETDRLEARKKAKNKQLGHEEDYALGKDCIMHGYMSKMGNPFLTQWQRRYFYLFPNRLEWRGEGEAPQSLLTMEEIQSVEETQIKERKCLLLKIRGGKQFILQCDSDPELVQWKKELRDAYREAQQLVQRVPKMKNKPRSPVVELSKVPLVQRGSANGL
Integrin beta-1 (Homo sapiens) + Integrin alpha-4 (Homo sapiens), sequence (P05556 whole entry, looked up): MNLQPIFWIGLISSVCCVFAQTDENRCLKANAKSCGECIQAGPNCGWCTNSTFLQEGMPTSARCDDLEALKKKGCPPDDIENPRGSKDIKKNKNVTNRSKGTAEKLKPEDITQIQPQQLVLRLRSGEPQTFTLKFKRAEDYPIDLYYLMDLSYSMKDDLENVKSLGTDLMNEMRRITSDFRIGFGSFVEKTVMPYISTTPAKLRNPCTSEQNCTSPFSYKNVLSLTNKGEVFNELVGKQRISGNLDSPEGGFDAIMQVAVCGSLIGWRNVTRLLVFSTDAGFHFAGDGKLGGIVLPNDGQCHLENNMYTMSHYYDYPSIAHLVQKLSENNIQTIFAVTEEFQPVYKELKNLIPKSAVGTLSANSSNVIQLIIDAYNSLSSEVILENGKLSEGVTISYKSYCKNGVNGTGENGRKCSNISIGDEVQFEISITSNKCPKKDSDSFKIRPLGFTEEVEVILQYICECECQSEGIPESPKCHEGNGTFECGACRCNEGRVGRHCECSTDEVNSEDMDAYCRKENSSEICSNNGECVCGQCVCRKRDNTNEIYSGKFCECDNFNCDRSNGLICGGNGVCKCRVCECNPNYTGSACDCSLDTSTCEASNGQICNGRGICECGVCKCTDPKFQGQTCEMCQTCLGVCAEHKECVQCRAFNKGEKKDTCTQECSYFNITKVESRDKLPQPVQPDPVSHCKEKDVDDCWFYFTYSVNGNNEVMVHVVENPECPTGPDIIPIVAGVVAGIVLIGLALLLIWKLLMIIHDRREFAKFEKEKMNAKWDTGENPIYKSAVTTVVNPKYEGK
Integrin beta-1 (Homo sapiens) + Integrin alpha-4 (Homo sapiens), sequence (P13612 whole entry, looked up): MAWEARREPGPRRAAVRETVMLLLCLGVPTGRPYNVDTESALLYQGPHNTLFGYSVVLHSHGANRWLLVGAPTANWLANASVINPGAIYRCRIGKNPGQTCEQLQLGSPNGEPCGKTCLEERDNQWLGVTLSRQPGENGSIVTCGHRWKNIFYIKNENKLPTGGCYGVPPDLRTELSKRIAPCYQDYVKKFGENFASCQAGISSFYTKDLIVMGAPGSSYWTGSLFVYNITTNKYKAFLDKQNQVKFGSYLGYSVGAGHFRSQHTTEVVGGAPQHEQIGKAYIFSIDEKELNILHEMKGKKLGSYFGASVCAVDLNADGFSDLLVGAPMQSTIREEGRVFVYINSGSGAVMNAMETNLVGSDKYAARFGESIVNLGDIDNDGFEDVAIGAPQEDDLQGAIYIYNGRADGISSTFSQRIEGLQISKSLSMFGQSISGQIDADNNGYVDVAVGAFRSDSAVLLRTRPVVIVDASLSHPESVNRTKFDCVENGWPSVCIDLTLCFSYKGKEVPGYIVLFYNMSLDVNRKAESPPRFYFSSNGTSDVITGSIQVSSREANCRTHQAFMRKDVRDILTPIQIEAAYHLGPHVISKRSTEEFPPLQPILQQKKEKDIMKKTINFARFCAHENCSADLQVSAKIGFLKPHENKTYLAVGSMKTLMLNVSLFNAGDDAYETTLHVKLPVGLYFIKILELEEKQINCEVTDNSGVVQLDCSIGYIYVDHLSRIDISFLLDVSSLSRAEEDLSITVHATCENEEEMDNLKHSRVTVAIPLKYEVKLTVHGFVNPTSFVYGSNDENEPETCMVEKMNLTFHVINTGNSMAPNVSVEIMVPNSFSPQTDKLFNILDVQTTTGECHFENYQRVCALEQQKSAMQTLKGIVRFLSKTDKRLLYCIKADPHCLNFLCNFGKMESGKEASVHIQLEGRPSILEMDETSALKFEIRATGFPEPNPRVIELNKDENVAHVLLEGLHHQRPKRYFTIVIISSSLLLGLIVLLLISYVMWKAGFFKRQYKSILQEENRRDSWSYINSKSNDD

A word on the inhibition: it is the relative decrease from the control value, in per cent. On to `O=Cc1ccc(O)c(O)c1`, for which the percent of DMSO control GFP in assay [1] was 106% (inactive). In addition, the GFP response vs DMSO in [2] was 99.7% (inactive); in assay [4] it was 98% (inactive). In addition, in assay [3], the percent response of DMSO control was 107% (inactive). The GFP response, % of DMSO in assay [5] was 108% (inactive). Besides, in [6], the double positive events amounted to 65.7%. Besides, the vesicle binding response in [6] was 145% (inactive). For the same molecule, the results for the inhibition in [7], in assay [11] and in assay [15] were 8.29% (inactive), 6.09% (inactive) and 21% (inactive), respectively. In addition, the superoxide response (% of plate) in assay [8] was 99.7% (inactive). Further, the aptamer binding inhibition in assay [9] is 6% (inactive). The results for the response in assay [10] and in assay [12] were 0.09% (inactive) and -5.24% (inactive), respectively. Further, the binding (% of control) in assay [13] was 105% (inactive). The efflux inhibition (fraction of control) in [14] is -0.11 (inactive). In addition, the differentiation response in assay [16] was -4.57% (inactive).
Turning to `CCOC(=O)C1=C(C)NC(C)=C(C(=O)OC)C1c1cccc(Cl)c1Cl` (stereo not given), the percent of DMSO control GFP in [1] is 88.4% (inactive). In addition, the GFP response vs DMSO in assay [2] was 125% (inactive); in [4], 79.2% (inactive). The percent response of DMSO control in [3] was 104% (inactive). For the same molecule, in [5], the GFP response, % of DMSO was 80.3% (inactive). Also, the double positive events in assay [6] stood at 65.9%. Also, the vesicle binding response in assay [6] was 193% (inactive). Also, the values for the inhibition in [7], in assay [11] and in assay [15] were 5.49% (inactive), -0.86% (inactive) and 9% (inactive), respectively. Moreover, in [8], the superoxide response (% of plate) is 121% (inactive). Besides, the aptamer binding inhibition in assay [9] is 6% (inactive). Besides, the values for the response in [10] and in assay [12] were -8.07% (inactive) and -0.17% (inactive), respectively. For the same molecule, the binding (% of control) in [13] is 106% (inactive). The efflux inhibition (fraction of control) in assay [14] was -0.28 (inactive). Further, in assay [16], the differentiation response is 0% (inactive).
With `CC12CN3CC(C)(CN(C1)C3c1ccc(Br)cc1O)C2` (stereo not given), the percent of DMSO control GFP in assay [1] was 101% (inactive). The GFP response vs DMSO is 108% (inactive) in assay [2] and 123% (inactive) in [4]. The percent response of DMSO control in assay [3] is 108% (inactive). In addition, in assay [5], the GFP response, % of DMSO is 106% (inactive). In addition, in assay [6], the double positive events amounted to 57.2%. Further, the vesicle binding response in [6] was 197% (inactive). Moreover, the inhibition in [7] was 6.55% (inactive); in assay [11] it was -45.4% (inactive); in assay [15], -1% (inactive). Besides, the superoxide response (% of plate) in assay [8] was 127% (inactive). Moreover, the aptamer binding inhibition in assay [9] is -3% (inactive). Besides, the response in assay [10] is -11.7% (inactive); in assay [12], 19% (active). Moreover, the binding (% of control) in [13] was 103% (inactive). Moreover, in assay [14], the efflux inhibition (fraction of control) was 0.21 (inactive). The differentiation response in assay [16] is 2.89% (inactive).
Regarding `CN(C)CC/C=C1\c2ccccc2COc2ccccc21`, the percent of DMSO control GFP in assay [1] is 96% (inactive). For the same molecule, the GFP response vs DMSO is 96.6% (inactive) in assay [2] and 104% (inactive) in assay [4]. In addition, the percent response of DMSO control in [3] is 90.5% (inactive). Besides, the GFP response, % of DMSO in assay [5] was 109% (inactive). Further, the double positive events in [6] was 68.1%. The vesicle binding response in assay [6] is 176% (inactive). For the same molecule, the inhibition in assay [7] is 20.2% (inactive); in assay [11], -7.94% (inactive); in assay [15], 6% (inactive). In [8], the superoxide response (% of plate) was 93.9% (inactive). Moreover, in assay [9], the aptamer binding inhibition is -3% (inactive). For the same molecule, the response in [10] was 0.32% (inactive); in [12] it was 3.08% (inactive). Further, in assay [13], the binding (% of control) was 79% (active). Besides, in [14], the efflux inhibition (fraction of control) is -0.04 (inactive). Also, the differentiation response in assay [16] was -6.96% (inactive).
Take `CC(C)(C)OC(=O)NCCC(=O)Oc1ccc2ccc(=O)oc2c1`: in assay [1], the percent of DMSO control GFP is 100% (inactive). Also, the GFP response vs DMSO in [2] was 91.9% (inactive); in [4], 76% (inactive). The percent response of DMSO control in assay [3] is 98.6% (inactive). The GFP response, % of DMSO in assay [5] was 84% (inactive). In assay [6], this molecule returned a double positive events of 56.1%. Further, in [6], the vesicle binding response is 238% (inactive). Besides, the inhibition is -1.79% (inactive) in [7], 17.2% (inactive) in assay [11] and 3% (inactive) in assay [15]. In addition, the superoxide response (% of plate) in assay [8] was 101% (inactive). Also, the aptamer binding inhibition in assay [9] is 4% (inactive). For the same molecule, the response in assay [10] was 7.52% (inactive); in assay [12] it was 7.71% (inactive). In addition, the binding (% of control) in assay [13] is 101% (inactive). For the same molecule, the efflux inhibition (fraction of control) in [14] is 0.05 (inactive). Also, the differentiation response in assay [16] was -12% (inactive).

These data come from PubChem BioAssay.
